About 83,000 compounds went through this panel and 20% of them were active in at least one assay; those are over-represented in the sample as a whole.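 Interpretation: 100, growth as untreated; towards 0, rising growth inhibition; 0, no net growth; 0 to -100, cell death. Compounds scoring below 10 were considered active.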 A number with no mark means an inactive call. Activity calls are given as the source filed them.

The results in this text go back to PubChem BioAssay (NCI).

Test systems include NCI-H23 lung; NCI-H226 lung; NCI-H322M lung; HOP-62 NSCLC; NCI-H460 lung; NCI-H522 lung; A549/ATCC NSCLC; 786-0 renal; DU-145 prostate; K-562 leukemia; MALME-3M melanoma; MDA-MB-231 breast; RXF 393 renal; SF-268 CNS; SF-295 CNS; SF-539 CNS; UACC-257 melanoma; M14 melanoma; COLO 205 colon.
What all share (experiment): NCI-60 one-dose screen, 48 h (100 = growth as untreated, 0 = no growth, -100 = all killed)
Settings in all cases: 10 µM unless noted

As to `Cc1occc1-c1nc2s/c(=C/c3ccc(-c4cc(C(F)(F)F)ccc4Cl)o3)c(=O)n2n1`, the growth in the assay on NCI-H23 lung is 104%; in the assay on NCI-H226 lung, 98.1%; in the assay on NCI-H322M lung, 101%; in the assay on HOP-62 NSCLC, 116%; in the assay on NCI-H460 lung it was 109%; with NCI-H522 lung it was 98.2%. Besides, the growth in the assay on A549/ATCC NSCLC was 102%; in the assay on 786-0 renal, 103%; in the assay with DU-145 prostate it was 103%; with K-562 leukemia, 105%; in the assay on MALME-3M melanoma, 98.5%; in the assay on MDA-MB-231 breast, 104%. Besides, the growth in the assay on RXF 393 renal is 108%; with SF-268 CNS, 97.2%; in the assay with SF-295 CNS, 99.7%; with SF-539 CNS, 103%; with UACC-257 melanoma it was 105%; in the assay with M14 melanoma, 97.1%.
Regarding `C#CCn1cccc1CNc1ccc(OC)cc1`, the growth in the assay with NCI-H23 lung is -88.9% (active); in the assay on NCI-H226 lung it was -50.1% (active); with NCI-H322M lung it was 47%; in the assay with HOP-62 NSCLC, -45.3% (active); in the assay on NCI-H460 lung it was -50.5% (active); with NCI-H522 lung, -57.7% (active). Also, the growth is -47.6% (active) with A549/ATCC NSCLC; -69.6% (active) in the assay with 786-0 renal; -60.7% (active) in the assay on COLO 205 colon; -96.6% (active) with DU-145 prostate; -46.9% (active) with K-562 leukemia; -53.9% (active) in the assay with MDA-MB-231 breast. Moreover, the growth in the assay with RXF 393 renal is -32.3% (active); with SF-268 CNS it was -56% (active); in the assay with SF-295 CNS, -92% (active); with SF-539 CNS, -94.4% (active); with UACC-257 melanoma, 23.6%; in the assay on M14 melanoma it was 7.08% (active).
As to `COc1cc(OC)c(S(N)(=O)=O)cc1C(C)=O`, the growth with NCI-H23 lung is 106%; with NCI-H226 lung, 103%; with NCI-H322M lung, 109%; in the assay with HOP-62 NSCLC, 113%; in the assay with NCI-H460 lung, 107%; with NCI-H522 lung it was 103%. In addition, the growth in the assay on A549/ATCC NSCLC was 104%; in the assay on 786-0 renal, 101%; with COLO 205 colon it was 119%; in the assay with DU-145 prostate, 108%; with MALME-3M melanoma, 109%; with MDA-MB-231 breast, 101%. The growth with RXF 393 renal was 121%; in the assay with SF-268 CNS, 104%; in the assay with SF-295 CNS it was 100%; with SF-539 CNS, 101%; in the assay with UACC-257 melanoma, 102%; in the assay with M14 melanoma, 109%.
`c1cc(-c2nc3ccc4[nH]ncc4c3c3c2CCCC3)[nH]n1`: the growth in the assay on NCI-H23 lung was 54.8%; in the assay on NCI-H226 lung, 74.9%; with NCI-H322M lung, 76.6%; in the assay with HOP-62 NSCLC, 68.6%; in the assay with NCI-H460 lung, 38.8%; in the assay on NCI-H522 lung, 30.9%. The growth was 48.1% with A549/ATCC NSCLC; 64.7% with 786-0 renal; 63% in the assay on DU-145 prostate; 64% with K-562 leukemia; 87.7% in the assay with MALME-3M melanoma; 89.2% in the assay on MDA-MB-231 breast. Also, the growth in the assay on RXF 393 renal is 38%; in the assay with SF-268 CNS it was 71.4%; in the assay with SF-295 CNS, 67.5%; in the assay on SF-539 CNS, 54.1%; in the assay with UACC-257 melanoma it was 91.1%; with M14 melanoma, 39.7%.
On to `CCNC(=O)N1CCc2cc(OC)c(OCCc3ccc(OC)cc3)cc2C1c1ccc(OC)cc1C` (centres undefined), for which the growth in the assay with NCI-H23 lung is 29%; in the assay with NCI-H226 lung it was 33.5%; with NCI-H322M lung it was 40.1%; in the assay with HOP-62 NSCLC, 20.3%; in the assay on NCI-H460 lung, 1.22% (active); in the assay on NCI-H522 lung, -8.18% (active). Also, the growth in the assay on A549/ATCC NSCLC was 13.8%; in the assay on 786-0 renal it was 9.54% (active); in the assay with DU-145 prostate it was 16.2%; in the assay with K-562 leukemia, 16.5%; with MALME-3M melanoma it was 45.9%; in the assay with MDA-MB-231 breast, 19.7%. The growth in the assay with RXF 393 renal was -12.7% (active); in the assay on SF-268 CNS, 34%; with SF-295 CNS it was 10.6%; with SF-539 CNS, 6.35% (active); with UACC-257 melanoma it was 50.5%; with M14 melanoma it was 20%.
As for `CCO/C=N/C1=C(C#N)C(c2ccc(F)cc2)c2sc3c(CC)cccc3c2O1` (centres undefined), the growth was 28.3% in the assay on NCI-H23 lung; 51.6% in the assay on NCI-H226 lung; 42.6% with NCI-H322M lung; 48.6% in the assay with HOP-62 NSCLC; 3.42% (active) in the assay with NCI-H460 lung; 8.86% (active) in the assay with NCI-H522 lung. The growth was 24.6% in the assay on A549/ATCC NSCLC; 26.3% with 786-0 renal; 12.6% in the assay with COLO 205 colon; 19.3% with DU-145 prostate; 8.58% (active) with K-562 leukemia; 29.7% in the assay with MDA-MB-231 breast. Moreover, the growth with RXF 393 renal is -20.6% (active); in the assay with SF-268 CNS it was 47.5%; in the assay on SF-295 CNS, -6.92% (active); with SF-539 CNS, -12.7% (active); with UACC-257 melanoma, 69.5%; with M14 melanoma it was 8.85% (active).
Take `Cc1nn(-c2ccccc2)c2ncnc(N/N=C/c3ccccc3O)c12`: the growth was 14.3% in the assay with NCI-H23 lung; 14.8% in the assay with NCI-H226 lung; 14.1% in the assay with NCI-H322M lung; 10.2% in the assay with HOP-62 NSCLC; 6.19% (active) in the assay on NCI-H460 lung; 23.1% in the assay on NCI-H522 lung. Further, the growth was 11.7% in the assay with A549/ATCC NSCLC; 11% in the assay with 786-0 renal; 10.5% in the assay with COLO 205 colon; 21% in the assay with DU-145 prostate; 15% in the assay on K-562 leukemia; 29.7% with MDA-MB-231 breast. Besides, the growth with RXF 393 renal is -20.4% (active); in the assay with SF-268 CNS it was 8.32% (active); in the assay with SF-295 CNS it was 7.98% (active); with SF-539 CNS it was -1.39% (active); in the assay on UACC-257 melanoma, 9.8% (active); with M14 melanoma it was 0.329% (active).
With `O=C(CCn1cc[n+](CC(=O)c2ccc(-c3ccccc3)cc2)c1)Nc1cccc2cccnc12`, the growth with NCI-H23 lung was 81.1%; with NCI-H226 lung, 83.3%; in the assay on NCI-H322M lung, 92.2%; in the assay with HOP-62 NSCLC, 102%; in the assay with NCI-H460 lung, 91.9%; in the assay on NCI-H522 lung, 48%. In addition, the growth is 94.4% with A549/ATCC NSCLC; 97.7% in the assay on 786-0 renal; 72.8% in the assay on COLO 205 colon; 90.9% in the assay with DU-145 prostate; 45.9% with K-562 leukemia; 65.1% in the assay with MDA-MB-231 breast. The growth is 90.5% in the assay on RXF 393 renal; 72.2% in the assay on SF-268 CNS; 100% in the assay on SF-295 CNS; 80.8% in the assay with SF-539 CNS; 40.9% with UACC-257 melanoma; 82.3% with M14 melanoma.
